Source: PubChem BioAssay (Tox21)
Unmarked numbers belong to inactive results. The call rests on the fitted dose curve; in most records, active means well fitted curve in the direction sought with a large enough effect in the repeat runs; inconclusive means weak or mixed curves; inactive means flat fitted curve, though single readings scatter.

Assay: qHTS assay to test for compound auto fluorescence at 460 nm (blue) in HEK293 cells (AID 720678)
Settings: blue autofluorescence 405/460 nm; series mostly up to 91.3 µM; fluorescence, % of triamterene: at the top concentration
Summary of the method: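 HEK293 cells (2,000 per well, medium with 10% dialyzed FBS) attached for 4-5 hr at 37C, then received compound and stood overnight at 37C, 5% CO2. Blue fluorescence was read at Ex/Em 405/460 nm and expressed relative to triamterene.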
On the % scale 0 is the no-effect control and ±100 the full control effect.

Row | Structure (SMILES) | fluorescence, % of triamterene
1 | O=C1C(=O)c2ccccc2C(O)=C1C1CCC(c2ccc(Cl)cc2)CC1 (centres undefined) | 0.0437% [at 18.6 µM]
2 | COc1ccccc1N1CCN(CC(O)COc2cccc3ccccc23)CC1 (centres undefined) | -0.0516% [at 46 µM]
3 | CN1CC(=O)N2[C@H](c3ccc4c(c3)OCO4)c3[nH]c4ccccc4c3C[C@@H]2C1=O | 0.172% [at 46 µM]
4 | O=C1c2ccccc2C(=O)C1c1nc2ccccc2c(Br)c1O | 0.0051%
5 | O=[N+]([O-])c1ccc(O/N=C/c2cc(Br)c(O)c(Br)c2)c([N+](=O)[O-])c1 | -0.184%
6 | C/C=C/C=C/C=O | 0.693%
7 | O=c1cc(-c2ccccc2)oc2ccc3ccccc3c12 | -0.158%
8 | Nc1nc2ccc([N+](=O)[O-])cc2s1 | -0.282%
9 | CCC(C)COC(C)=O (centres undefined) | 7.61%
10 | CCOC(=O)OC(C)OC(=O)[C@@H]1N2C(=O)[C@@H](NC(=O)[C@H](N)c3ccccc3)[C@H]2SC1(C)C (some centres undefined) | 0.659% [at 18.6 µM]
11 | C[C@@H]1CN(CCCn2c3ccccc3c3ccccc32)C[C@H](C)N1 | -0.0052% [at 46 µM]
12 | Cc1cc(O)ccc1O | 0.0585%
13 | CC1(C)[C@H](C(=O)O)N2C(=O)C[C@H]2S1(=O)=O | 0.204% [at 46 µM]
14 | Cc1cc(=O)c2c(O)c3c(O)cc(=O)c4c3c3c(cc(O)c1c23)C(C)(C)C=4O | -0.0608% [at 46 µM]
15 | CCCCC(CC)COP(=O)(O)O (centres undefined) | 0.0127% [at 95.7 µM]
16 | c1ccc2sc(SN(C3CCCCC3)C3CCCCC3)nc2c1 | -0.126% [at 95.7 µM]
17 | CCCCCCCCOc1ccc(C(=O)O)cc1 | -0.27%
18 | CCCC(C(=O)OCCN(CC)CC)(c1ccccc1)c1ccccc1 | -0.0528% [at 46 µM]
19 | C=CCc1ccccc1OCC(O)CNC(C)C (centres undefined) | 0.0412% [at 46 µM]
